In PubChem BioAssay (NCI):
Compounds without any hit were thinned out: in the full panel of roughly 83,000, 20% have a hit.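 Plates (96-well) were seeded with cells, treated with compound at one concentration, and incubated for 48 hours before percent growth was determined.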 Unmarked numbers belong to inactive results. Calls of active or inactive are those of the source. Rule for the calls: active = growth percent below 10; inactive = the rest.

Experiments:
Test in all cases: NCI-60 one-dose screen, 48 h (100 = growth as untreated, 0 = no growth, -100 = all killed)
Conditions in all cases: 10 µM unless noted
HCT-15 colon = tested on: HCT-15 colon
HT29 colon = tested on: HT29 colon
SNB-75 CNS = tested on: SNB-75 CNS
SNB-19 CNS = tested on: SNB-19 CNS
U251 CNS = tested on: U251 CNS
PC-3 prostate = tested on: PC-3 prostate
UACC-62 melanoma = tested on: UACC-62 melanoma
LOX IMVI melanoma = tested on: LOX IMVI melanoma
SK-MEL-28 melanoma = tested on: SK-MEL-28 melanoma

SMILES	growth (HCT-15 colon)	growth (HT29 colon)	growth (SNB-75 CNS)	growth (SNB-19 CNS)	growth (U251 CNS)	growth (PC-3 prostate)	growth (UACC-62 melanoma)	growth (LOX IMVI melanoma)	growth (SK-MEL-28 melanoma)
CNc1ccc(-c2cc(=O)oc3ccc(Cl)cc23)cc1	14.9%	-2.77% (active)	40.9%	22.7%	8.91% (active)	12.8%	31.7%	24.1%	58.5%
O=c1cc(CSc2nnc(SCc3cc(=O)oc4c3ccc3ccccc34)o2)c2ccc3ccccc3c2o1	104%	97%	93%	107%	97.2%	89.9%	99.6%	88.7%	109%
CC1=C[C@H]2c3c(c(O)c(O)c4oc5c(C)cccc5c(=O)c34)[C@H](c3cc(O)c(O)c4oc5c(C)cccc5c(=O)c34)[C@H]2C(C)(C)C1	12.5%	21%	-25.7% (active)	15.2%	11.3%	10.1%	-43% (active)	–	26.6%
CCCn1c(=O)[nH]c(N)c([C@H]2c3ccccc3Oc3[nH]c(=O)n(CCC)c(=O)c32)c1=O	48.9%	85.3%	82.9%	97.8%	81.8%	107%	80.6%	64.8%	73%
CC(=O)Nc1ccc(S(=O)(=O)Nc2cccc(-c3nc(-c4ccc(NC(=O)c5cccnc5)cc4Cl)no3)c2)cc1	88.3%	9.79% (active)	27.6%	37.7%	29.7%	25.8%	37.4%	40.2%	50.6%
COC(=O)c1ccc(Cn2cnc3c(N)ncnc32)cc1	99.8%	98.6%	86.7%	104%	111%	111%	102%	–	104%
O=C1Nc2c(ccc(Cl)c2Cl)/C1=C\c1ccc(C(F)(F)F)cc1	81.9%	74.4%	73.4%	81.6%	74.2%	62.5%	61.9%	–	97.4%
COc1ccc(/C=C/C(=O)c2cc(O)ccc2O)cc1	87.7%	102%	84.1%	96.6%	84.8%	88.4%	102%	103%	109%
CCOc1cc2ncc(C#N)c(Nc3ccc(OCc4cccc(F)c4)c(Cl)c3)c2cc1NC(=O)CC1CCSS1 (stereo not drawn)	66.4%	17.6%	102%	81.5%	55.9%	-42.7% (active)	71.6%	-35.3% (active)	34.9%
Cc1ccc2oc(=O)cc(C3c4ccc([nH]4)C(c4cc(=O)oc5ccc(C)cc45)c4ccc([nH]4)C(c4cc(=O)oc5ccc(C)cc45)c4ccc([nH]4)C(c4cc(=O)oc5ccc(C)cc45)c4ccc3[nH]4)c2c1 (stereo not drawn)	-46.9% (active)	-75.7% (active)	-42% (active)	-29.6% (active)	-80.7% (active)	-27.2% (active)	-57% (active)	–	-53.2% (active)
COc1ccc(Nc2cc(C)nc(N3CCN(c4ccnc5cc(Cl)ccc45)CC3)n2)cc1	14.8%	9.85% (active)	42.7%	48.1%	37.6%	33%	17.7%	–	59.9%
Clc1ccc2c(NCCNc3nc(N4CCCCC4)nc4ccccc34)ccnc2c1	-30.1% (active)	-28% (active)	-23.2% (active)	13.2%	-81.7% (active)	9.71% (active)	-90.7% (active)	-83.6% (active)	-79.2% (active)
O=C(Cc1ccc(/C=C/C(=O)c2ncc[nH]2)cc1)Nc1ccccc1	12.9%	4.83% (active)	58.4%	22.6%	11.3%	57.1%	68.5%	10.1%	98.9%
Cc1nn(-c2cc(=O)[nH]c3ccccc23)c(N)c1C#N	106%	107%	82.4%	102%	99%	96%	99.2%	98.4%	109%
CCCCCCN(CCCCCC)CCC(O)c1ccc2ccccc2c1 (stereo not drawn)	48.1%	27.7%	68.2%	78.5%	62.7%	48.6%	77.3%	40.5%	88.1%
CCCOc1ccc2nc(NC(=O)OC)[nH]c2c1	12.4%	0.423% (active)	46.1%	34%	12.7%	19.7%	22.3%	–	66.5%
O=C1c2cc3c(cc2-c2c1c1ccc(F)cc1c(=O)n2CCCNCCO)OCO3	-41.8% (active)	-74.3% (active)	-98.5% (active)	-21.9% (active)	-82.8% (active)	-41.9% (active)	-60.5% (active)	-88.3% (active)	-13.8% (active)
Nc1ccc(S(=O)(=O)O)c2ccc(N=Nc3ccc(N=Nc4ccc(S(=O)(=O)O)cc4)c4ccccc34)c(O)c12	115%	103%	76.5%	95.9%	111%	91.6%	91.3%	98.1%	109%
Cc1c(/C=C/[N+](=O)[O-])ccc2c1[nH]c1ccccc12	81.3%	96.5%	107%	100%	73.7%	95.5%	81%	–	113%
O=C(Cc1ccc(/C=C/C(=O)c2ncc[nH]2)cc1)Nc1ccc(F)cc1	5.31% (active)	3.91% (active)	20.4%	14.2%	8.1% (active)	32.9%	40.5%	2.77% (active)	87.2%
COc1cc2c(cc1-c1c(C)noc1C)ncc1nc(C3CCOCC3)n([C@H](C)COC(F)F)c12	22.8%	24.5%	29.9%	47.6%	51.8%	34.3%	17.8%	12.6%	55.8%
Cc1ccc(-c2onc3c(=O)[nH]nc(-c4ccccc4)c23)cc1	31.7%	-3.08% (active)	10.1%	31.3%	20.3%	25.8%	44.8%	37.6%	66.9%
CN(C)c1ccc(N=Nc2ccccn2)c(O)c1	31.6%	24.1%	42.7%	18.6%	11.7%	33.8%	-28.3% (active)	8.14% (active)	32.8%
COc1ccc(SC2c3cc(OC)c(OC)cc3Oc3nc(N)c(C#N)c(N)c32)cc1 (stereo not drawn)	-62.2% (active)	-24.9% (active)	-65.2% (active)	-83% (active)	-98.6% (active)	-76.8% (active)	-75.1% (active)	-92.7% (active)	-70.1% (active)
O=C(Oc1cccnc1)c1ccsc1Nc1ccnc(C(F)(F)F)c1	45.9%	4.26% (active)	80.5%	97.7%	92.5%	83.8%	91.5%	21.9%	89.3%
O=c1ccccc(-c2ccc(-c3ccco3)cc2)c1O	29%	24.9%	38.8%	19.3%	8.2% (active)	32%	-42.3% (active)	–	30.7%
CCCCCC(=O)Oc1ccc(/C(=C(\C)c2ccc(OC)cc2)c2ccc(OCCN3CCCCC3)cc2)cc1	9.94% (active)	8.71% (active)	64%	74.4%	45.4%	51.1%	6.92% (active)	–	27.6%
CCN(CC)c1ccc(/C=N\NC(=O)/C=C/C=C/c2ccc3c(c2)OCO3)c(O)c1	21.3%	67.8%	58.8%	61%	43.3%	40.9%	29.1%	18.2%	52.1%
